Data on 14 compounds can be found in PubChem BioAssay.

A short description of assay [1]: reducers of endogenous Her2 protein level, primary screen, SKBR3 breast tumor cells, AlphaScreen, ATP viability (AID 461;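 active means Her2 level under about 52% in both replicate screens, with viability over 70% of control, limit read from the data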;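 on Her2 level: lower value means less Her2 protein in the cells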;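 on viability: percent of carrier control wells set as 100% viability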). The settings on record: 18-24 h, measured here: SKBR3 viability, ATP luminescence, at 10 µM. (Alpha assays give light when donor and acceptor beads are brought close together.)
Assay [2] addresses Receptor tyrosine-protein kinase erbB-2 (Homo sapiens) (UniProt P04626). The description is as above. The settings on record: 18-24 h, at 10 µM, stronger effect = lower value.
Assay [3] is described as follows: SK-BR-3 cell growth inhibitors, pilot screen, 24 h, human (AID 572;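 active means viability at or below 10% of carrier control in both of two separate runs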;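 further: compound exposure lasted between 18 and 24 h rather than exactly 24 h; 100% = carrier-treated control wells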). The settings on record: SK-BR-3 viability, CellTiter-Glo luminescence, at 10 µM, stronger effect = lower value. For orientation: In ATP-based viability assays light output follows the ATP content of the culture.
Assay [4] in a line: HUVEC growth inhibition – cell-based, human, primary screen (AID 575;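 active means viability at or below 30% in both replicate assays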;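 further: 100% = median of untreated cell wells with 0.1% DMSO on each plate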). Particulars: HUVEC proliferation, CellTiter-Glo luminescence, 72 h; at 10 µM; stronger effect = lower value.
Assay [5] can be described thus: growth inhibitors of H69AR lung tumor, primary screen, human, duplicate replicates (AID 580).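 Further: 100% = mean luminescence of untreated wells and 0% = no signal.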 The settings on record: H69AR lung tumor cells viability, ATP luminescence, 72 h; at 10 µM; stronger effect = lower value.
A short description of assay [6]: reversal of MRP1-mediated doxorubicin resistance, pilot screen, H69AR cells, doxorubicin co-treatment (AID 601;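 active means viability loss from added drug above about 55%, and viability with drug at most 40%, in both replicates, limit read from the data, passing the limit was not always enough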). Particulars: CellTiter-Glo, 72 h, at 10 µM; for differential viability (reversal): stronger effect = higher value.
Assay [7] in a line: 384-well plate pilot, post-Golgi transport modulator project, inhibition of yeast transport mutant growth (AID 636; in the data active means inhibition above about 31%). The settings on record: absorbance 615 nm, about 18 h, stronger effect = higher value.
Assay [8] is described as follows: growth suppression of yeast trafficking mutant, preliminary HTS, modulators of trafficking downstream of Golgi apparatus project, 1536-format plate, OD 615 nm (AID 637; in the data active means inhibition above about 30%). The settings on record: yeast transport mutant growth, absorbance 615 nm, 18 h; stronger effect = higher value.
Assay [9] is described as follows: OD615 S. cerevisiae growth inhibition, permissive medium, pilot counter-assay, permissive growth control for S. cerevisiae lifespan shortening project (AID 705;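 active means growth inhibition above 25% in both replicates, a cutoff set 3 SD above the mean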). Particulars: OD615, 24 h, at 10 µM, stronger effect = higher value.
A short description of assay [10]: Restrictive medium S. cerevisiae growth inhibition, OD615, pilot screen of yeast lifespan reduction project, restrictive growth control (AID 706;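 active means growth inhibition above a set limit, 3 SD over mean compound inhibition, in both replicates, cut at about 43% in these data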;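 further: modified DeaD lifespan yeast strain shifted to restrictive glucose medium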). The settings on record: OD615, 48 h, at 10 µM, stronger effect = higher value.
Assay [11] can be described thus: viability gain of MRP-1-high H69AR cells under doxorubicin, pilot screen, MRP-1 activator project, CellTiter-Glo, duplicate (AID 807;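 active means viability increase at or above a cutoff of the median across tested compounds plus 3 SD, cut at about 8.5% in these data, passing the limit was not always enough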;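 further: compound pretreatment 18-22 h then 72 h combined with doxorubicin; 0% = doxorubicin alone and 100% = vehicle without doxorubicin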). The settings on record: H69AR viability with doxorubicin, CellTiter-Glo luminescence; at 10 µM; stronger effect = higher value.
Assay [12] can be described thus: growth suppression of beta-catenin knockout HCT116, pilot screen, human colon tumor cells (AID 823;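 active means cell viability at or below a set limit in both duplicate runs, the limit being the all-compound median minus 4 SD, cut at about 23% in these data, passing the limit was not always enough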;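 further: 0% = wells killed by 20 µM Hyamine and 100% = untreated DMSO cell wells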). The settings on record: CellTiter-Glo, 60 h, at 10 µM, stronger effect = lower value.
A short description of assay [13]: growth suppression of PTEN-deleted HCT116, pilot screen, cell-based, HCT116 clonal line, CellTiter-Glo (AID 824;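 active means viability at or below 27.92% in each of two runs, the all-compound median minus 4 SD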;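 further: 0% = 20 µM Hyamine control and 100% = vehicle cell control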). The settings on record: 60 h, at 10 µM, stronger effect = lower value.
Assay [14] is described as follows: inhibitors of the yeast RAM network, pilot screen, dse1pr::URA3 reporter, 5-FOA selection (AID 869;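 active means inhibition over a set limit, the all-compound mean plus 3 SD, in both replicate runs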;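 further: 0% = DMSO wells with no growth and 100% = 10 µM 1-NA-PP1 with full growth; RAM network block rescues cells from 5-FOA so hits raise OD615 growth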). The settings on record: S. cerevisiae dse1pr::URA3 5-FOA growth, OD615, 2 d; at 10 µM; stronger effect = higher value; strain carries analog-sensitive mutant Cbk1 kinase.
The mark [15] stands for this setting: H69AR cells + 2 uM doxorubicin, measured here: viability with 2 uM doxorubicin, stronger effect = lower value.
[16] abbreviates: H69AR cells, compound alone cytotoxicity.

Records with an inconclusive call do not appear. The source made the active and inactive calls.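 How the source made its calls, unless noted: active means viability at or under a set limit in both replicates, limit being median viability minus 3 SD (cut at about 48% in these data, passing the limit was not always enough); inconclusive means at or under the limit in just one replicate; inactive means at or above the limit in both replicates.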

Chain of Receptor tyrosine-protein kinase erbB-2 (Homo sapiens) (P04626 whole entry, looked up): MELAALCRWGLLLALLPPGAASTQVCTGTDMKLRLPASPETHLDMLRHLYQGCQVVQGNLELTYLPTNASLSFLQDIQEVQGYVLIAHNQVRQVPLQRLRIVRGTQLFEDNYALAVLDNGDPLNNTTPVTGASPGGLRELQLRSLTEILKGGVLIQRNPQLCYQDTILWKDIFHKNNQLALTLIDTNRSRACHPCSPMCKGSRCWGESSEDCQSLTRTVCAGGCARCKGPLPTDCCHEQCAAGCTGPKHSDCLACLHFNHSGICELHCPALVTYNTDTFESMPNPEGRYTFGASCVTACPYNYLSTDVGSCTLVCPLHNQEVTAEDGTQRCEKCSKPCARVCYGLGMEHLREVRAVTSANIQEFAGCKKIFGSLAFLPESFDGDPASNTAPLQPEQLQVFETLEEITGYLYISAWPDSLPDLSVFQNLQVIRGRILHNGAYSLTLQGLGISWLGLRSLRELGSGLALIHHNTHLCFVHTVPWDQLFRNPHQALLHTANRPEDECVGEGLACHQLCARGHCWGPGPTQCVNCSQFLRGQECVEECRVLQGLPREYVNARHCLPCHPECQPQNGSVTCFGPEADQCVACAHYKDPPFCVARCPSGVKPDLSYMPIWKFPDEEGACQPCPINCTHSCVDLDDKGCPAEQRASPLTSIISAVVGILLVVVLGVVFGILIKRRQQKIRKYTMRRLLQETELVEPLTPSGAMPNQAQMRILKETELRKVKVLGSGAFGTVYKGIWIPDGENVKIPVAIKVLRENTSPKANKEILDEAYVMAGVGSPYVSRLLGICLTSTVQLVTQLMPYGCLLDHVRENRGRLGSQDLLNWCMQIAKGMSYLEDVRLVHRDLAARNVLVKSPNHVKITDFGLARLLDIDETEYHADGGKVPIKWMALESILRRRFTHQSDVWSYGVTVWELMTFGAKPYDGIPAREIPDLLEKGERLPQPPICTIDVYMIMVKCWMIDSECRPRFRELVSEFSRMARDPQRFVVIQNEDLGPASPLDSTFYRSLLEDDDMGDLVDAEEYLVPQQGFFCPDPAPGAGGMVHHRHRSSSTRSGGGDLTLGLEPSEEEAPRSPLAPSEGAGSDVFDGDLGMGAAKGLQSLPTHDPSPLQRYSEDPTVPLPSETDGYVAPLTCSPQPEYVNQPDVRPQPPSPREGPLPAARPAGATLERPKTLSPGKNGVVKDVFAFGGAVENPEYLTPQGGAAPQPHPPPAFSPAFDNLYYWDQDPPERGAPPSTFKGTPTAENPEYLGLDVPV

What is called viability is a read-out of living cells in per cent, often relative to untreated cells. What is called inhibition is the relative decrease from the control value, in per cent. For the compound `COc1ccc(-n2c(=O)cc(N3CCN(Cc4ccccc4)CC3)[nH]c2=O)cc1`, the viability is 87% in [1]; 87% (inactive) in assay [3]; 94% (inactive) in [4]; 92.7% (inactive) in [5]; 110% in assay [6] (setting [15]); 92.7% in assay [6] (setting [16]). Further, the Her2 level in [2] is 105% (inactive). The differential viability (reversal) in [6] (H69AR cells + 2 uM doxorubicin) is -17.5% (inactive). For the same compound, the inhibition was 0.26% (inactive) in assay [7] and -4% (inactive) in assay [8].

Consider `Cn1c(=O)[nH]c(=O)c2c1nc(NCCCn1ccnc1)n2Cc1ccccc1`, for which the viability is 89% in assay [1]; 89% (inactive) in assay [3]; 97.9% (inactive) in assay [4]; 95.8% (inactive) in [5]; 91.7% in assay [6] (setting [15]); 95.8% in [6] (setting [16]). In [2], the Her2 level is 108% (inactive). In addition, in assay [6] (H69AR cells + 2 uM doxorubicin), the differential viability (reversal) was 4.16% (inactive). The inhibition in assay [7] was -1.47% (inactive); in assay [8], -3.44% (inactive).

On to `Cc1nc(NC2=NCN(CCN3CCOCC3)CN2)nc2c(C)cccc12`, for which the viability is 114% in assay [1]; 114% (inactive) in assay [3]; 77.3% (inactive) in assay [4]; 95.2% (inactive) in assay [5]; 108% in assay [6] (setting [15]); 95.2% in [6] (setting [16]). In assay [2], the Her2 level was 91.5% (inactive). Further, the differential viability (reversal) in assay [6] (H69AR cells + 2 uM doxorubicin) was -12.6% (inactive). Further, the values for the inhibition in [7] and in assay [8] were -2.11% (inactive) and -7.33% (inactive), respectively.

Turning to `O=C(Nc1cccc2c1CCCC2)C1CCN(c2nnnn2-c2ccccc2)CC1`, the viability in [1] is 92%; in assay [3] it was 92% (inactive); in assay [4], 97.7% (inactive); in assay [5], 89.2% (inactive); in [6] (setting [15]) it was 83.9%; in assay [6] (setting [16]) it was 89.2%. Besides, in assay [2], the Her2 level was 99% (inactive). In assay [6] (H69AR cells + 2 uM doxorubicin), the differential viability (reversal) is 5.29% (inactive). In addition, the inhibition in assay [7] is -0.13% (inactive); in assay [8] it was -6.45% (inactive).

With `O=C(Nc1ccc2c(c1)OCO2)C(c1ccccc1)N1CCC2(CC1)OCCO2` (configuration not stated), the viability is 96.5% in [1]; 96.5% (inactive) in [3]; 82.6% (inactive) in assay [4]; 96.3% (inactive) in [5]; 88.6% in assay [6] (setting [15]); 96.3% in assay [6] (setting [16]). Besides, the Her2 level in assay [2] is 101% (inactive). For the same compound, the differential viability (reversal) in assay [6] (H69AR cells + 2 uM doxorubicin) is 7.72% (inactive). In addition, the results for the inhibition in assay [7] and in [8] were -3.78% (inactive) and 14.9% (inactive), respectively.

As to `Cc1c(NC(=O)c2coc(=O)c(Br)c2)c(=O)n(-c2ccccc2)n1C`, the viability in assay [1] was 85%; in assay [3] it was 85% (inactive); in assay [4], 72.9% (inactive); in [5] it was 1.47% (active); in assay [6] (setting [15]), 1.64%; in assay [6] (setting [16]) it was 1.47%. Moreover, in [2], the Her2 level was 27.5% (active). Further, the differential viability (reversal) in [6] (H69AR cells + 2 uM doxorubicin) is -0.165% (inactive). Also, the figures for the inhibition in assay [7] and in [8] were -4.55% (inactive) and -4.92% (inactive), respectively.

As to `O=C(NCC1CCCO1)c1cccc(N2C(=O)C3C4C=CC(C4)C3C2=O)c1` (configuration not stated), the viability in assay [1] is 110%; in assay [3], 110% (inactive); in assay [4], 98.4% (inactive); in assay [5] it was 100% (inactive); in assay [6] (setting [15]) it was 89.8%; in assay [6] (setting [16]), 100%. Moreover, in assay [2], the Her2 level is 94% (inactive). Further, the differential viability (reversal) in assay [6] (H69AR cells + 2 uM doxorubicin) was 10.3% (inactive). Also, the figures for the inhibition in assay [7] and in assay [8] were -6.4% (inactive) and -9.84% (inactive), respectively.

Turning to `O=C(CSc1nnnn1C1CCCC1)NCc1ccc2c(c1)OCO2`, the viability in assay [1] was 86%; in assay [3], 86% (inactive); in assay [4] it was 93.7% (inactive); in assay [5] it was 102% (inactive); in [6] (setting [15]), 98.6%; in assay [6] (setting [16]) it was 102%. For the same compound, the Her2 level in assay [2] is 89% (inactive). The differential viability (reversal) in [6] (H69AR cells + 2 uM doxorubicin) is 3.33% (inactive). Moreover, the inhibition in [7] is -6.22% (inactive); in [8], 2.46% (inactive).

Consider `Cc1ccc(C2/C(=C(/O)c3cnn(-c4ccccc4)c3C)C(=O)C(=O)N2CCN2CCOCC2)o1` (configuration not stated), for which the viability in [1] is 77.5%; in assay [3] it was 77.5% (inactive); in assay [4] it was 112% (inactive); in assay [5] it was 85% (inactive); in assay [6] (setting [15]), 77.1%; in [6] (setting [16]), 85%. For the same compound, the Her2 level in assay [2] was 79% (inactive). The differential viability (reversal) in assay [6] (H69AR cells + 2 uM doxorubicin) is 7.89% (inactive). Moreover, the inhibition is -4.61% (inactive) in [7] and -1.09% (inactive) in [8].

For the compound `O=C(O)c1cccc(NC(=O)C2C3C=CC(C3)C2C(=O)OCC(F)(F)C(F)F)c1` (configuration not stated), the viability was 102% in assay [1]; 102% (inactive) in [3]; 94% (inactive) in assay [4]; 89% (inactive) in assay [5]; 88.3% in [6] (setting [15]); 89% in [6] (setting [16]). In addition, in assay [2], the Her2 level is 91.5% (inactive). In addition, the differential viability (reversal) in assay [6] (H69AR cells + 2 uM doxorubicin) is 0.695% (inactive). For the same compound, the inhibition is -5.79% (inactive) in [7] and -1.33% (inactive) in [8].

`COc1ccc(-c2noc(-c3ccccc3C(=O)Nc3cccnc3)n2)cc1`: the viability was 109% in [1]; 109% (inactive) in assay [3]; 106% (inactive) in [4]; 86.5% (inactive) in assay [5]; 73.3% in [6] (setting [15]); 86.5% in [6] (setting [16]). The Her2 level in [2] is 98.5% (inactive). For the same compound, in assay [6] (H69AR cells + 2 uM doxorubicin), the differential viability (reversal) was 13.2% (inactive). The inhibition was -1.17% (inactive) in assay [7] and 0.79% (inactive) in [8].

As to `Cc1ccc2[nH]c(=O)c(C(c3nnnn3CCc3ccccc3)N3CCOCC3)cc2c1` (configuration not stated), the viability in [1] was 86%; in assay [3], 86% (inactive); in assay [4], 76.9% (inactive); in [5], 100% (inactive); in assay [6] (setting [15]), 87.8%; in [6] (setting [16]) it was 100%. In addition, the Her2 level in assay [2] is 87.5% (inactive). Further, in assay [6] (H69AR cells + 2 uM doxorubicin), the differential viability (reversal) was 12.1% (inactive). The results for the inhibition in [7] and in assay [8] were -5.95% (inactive) and -0.49% (inactive), respectively.

As for `CCn1c(SCC(=O)Nc2ccc3c(c2)OCO3)nc2c(c1=O)SC(C)C2` (configuration not stated), the viability in assay [1] is 92.5%; in assay [3], 92.5% (inactive); in assay [4], 81% (inactive); in [5], 84.7% (inactive); in assay [6] (setting [15]), 83.2%; in assay [6] (setting [16]) it was 84.7%. In addition, the viability in [12] is 99.9% (inactive); in [13], 96.8% (inactive). Besides, in [2], the Her2 level was 102% (inactive). Further, in assay [6] (H69AR cells + 2 uM doxorubicin), the differential viability (reversal) was 1.51% (inactive). The inhibition is -4.67% (inactive) in assay [7], -2% (inactive) in assay [8] and 1.63% (inactive) in assay [14]. In addition, the growth inhibition was -7.09% (inactive) in [9] and -23.1% (inactive) in assay [10]. The viability increase in [11] is -2.42% (inactive).

With `O=C(Oc1cc2oc(=O)c3c(c2cc1Cl)CCCC3)c1ccco1`, the viability was 82% in [1]; 82% (inactive) in assay [3]; 89.6% (inactive) in [4]; 80.2% (inactive) in assay [5]; 93.2% in assay [6] (setting [15]); 80.2% in [6] (setting [16]). Also, the viability was 108% (inactive) in [12] and 104% (inactive) in assay [13]. Besides, the Her2 level in [2] is 87% (inactive). Further, in assay [6] (H69AR cells + 2 uM doxorubicin), the differential viability (reversal) was -13.1% (inactive). Moreover, the values for the inhibition in assay [7], in [8] and in assay [14] were 1.28% (inactive), -4% (inactive) and 1.97% (inactive), respectively. Further, the growth inhibition was -14.7% (inactive) in assay [9] and -13.7% (inactive) in assay [10]. Besides, the viability increase in [11] is -3.67% (inactive).
